Test results published in PubChem BioAssay (Tox21).
Records with an inconclusive call do not appear. The source made the active and inactive calls. Unless noted, calls follow the shape of the dose curve; as a rule, active = well fitted curve in the direction sought with a large enough effect in the repeat runs; inconclusive = weak or mixed curves; inactive = no such curve, though single readings can be large; an effect the other way counts as inactive or inconclusive.

What was measured:
[1] = qHTS assay for small molecules that induce genotoxicity in human embryonic kidney cells expressing luciferase-tagged ATAD5 (AID 651632); also: nearly all actives have a fitted effect of over 15% in size
How it was run: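 ATAD5-luc HEK293T, 2,000 cells/well; cpd or DMSO pin-transferred; 16 hr, 37C/5% CO2; Amplite 30 min RT; luminescence.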

[2] = qHTS assay for small molecule agonists of the p53 signaling pathway - cell viability (AID 651633; calls by dose curve;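 also: p53RE-bla HCT reporter cells with a stable beta-lactamase p53 reporter; series mostly up to about 83 µM; nearly all actives have a fitted effect of over 30% in size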)
How it was run: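 p53RE-bla cells, seeded at 4,000 per well and rested 5 h at 37 C/5% CO2, received compounds in DMSO for 16 h at 37 C. CellTiter-Glo was then added, and luminescence was read after 30 min at room temperature to gauge cytotoxicity.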

[3] = qHTS assay for small molecules that induce genotoxicity in human embryonic kidney cells expressing luciferase-tagged ATAD5 - cell viability (AID 651634; calls by dose curve; also: nearly all actives have a fitted effect of over 25% in size)
How it was run: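 Fluorescence from CellTiter-Fluor, reporting protease activity within live cells, served as the viability read-out. HEK293T cells carrying luciferase-tagged ATAD5 had been treated with compound for 15.5 hr at 37C.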

[4] = qHTS assay for small molecule disruptors of the mitochondrial membrane potential - cell viability (AID 720634; calls by dose curve;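 also: human HepG2 liver cancer cells; series mostly up to about 83 µM; nearly all actives have a fitted effect of over 20% in size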)
How it was run: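 Cells: HepG2, 2,000/well, attached overnight. Compound 1 hr, 37 C/5% CO2. +m-MPI dye, +CellTiter-Glo 30 min RT. Readout: luminescence (ATP).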

[5] = qHTS assay for small molecule disruptors of the mitochondrial membrane potential (AID 720635); also: potency is read from the fitted curve at half-maximal effect
How it was run: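 HepG2 cells (2,000/well) attached overnight at 37C, then took compound for 1 hr at 37C, 5% CO2. Mito-MPS dye was added for 30 min; fluorescence was read at 490/535 nm (monomers) and 540/590 nm (aggregates).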

[6] = qHTS assay to test for compound auto fluorescence at 590 nm (red) in HepG2 cells (AID 720674)
How it was run: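 Rose Bengal sodium served as the red fluorophore standard. HepG2 monolayers (overnight attachment, MEM with 10% FBS) were exposed to test compounds for 1 hr at 37 C and read at Ex 540/Em 590 nm.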

[7] = qHTS assay to test for compound auto fluorescence at 535 nm (green) in HepG2 cells (AID 720675)
[8] = qHTS assay to test for compound auto fluorescence at 460 nm (blue) in HEK293 cells (AID 720678)
How it was run: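 HEK293, 2,000 cells/well, 10% dialyzed FBS; attach 4-5 hr 37C; pin compound or DMSO; o/n 37C/5% CO2; fluorescence 405/460 nm; triamterene-equivalent units.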

[9] = qHTS assay to test for compound auto fluorescence at 590 nm (red) in HEK293 cells (AID 720679)
How it was run: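 Intensity at 540nm excitation and 590nm emission is reported as Rose Bengal sodium-equivalent autofluorescence. Measurements followed overnight exposure (37C, 5% CO2) of HEK293 cells, 2,000 per well, to 23 nL compound.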

[10] = qHTS assay to test for compound auto fluorescence at 535 nm (green) in HEK293 cells (AID 720680)
[11] = qHTS assay to test for compound auto fluorescence at 460 nm (blue) in HEK293 cell free culture (AID 720681)
How it was run: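 Test compounds were pinned into cell-free culture medium (DMEM with 10% FBS) and fluorescence was read directly at Ex/Em 405/460 nm. Signals were expressed as fluorescence equivalents of triamterene, with DMSO vehicle as control.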

[12] = qHTS assay to test for compound auto fluorescence at 535 nm (green) in HEK293 cell free culture (AID 720682)
How it was run: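 DMEM + 10% FBS, cell-free; cpd or DMSO pinned in; Ex485/Em535 read; output as fluorescein-equivalent signal.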

[13] = qHTS assay to test for compound auto fluorescence at 590 nm (red) in HEK293 cell free culture (AID 720683)
How it was run: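 Tox21 10K library compounds were pinned into cell-free DMEM with 10% FBS and fluorescence was read at excitation 540 nm. Activity is expressed as Rose Bengal sodium equivalency.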

[14] = qHTS assay to test for compound auto fluorescence at 590 nm (red) in HepG2 cell free culture (AID 720684)
How it was run: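 Measured in medium alone (MEM containing 10% FBS) following pintool addition of compound; emission at 590 nm with 540 nm excitation, referenced to Rose Bengal sodium.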

[15] = qHTS assay to test for compound auto fluorescence at 460 nm (blue) in HepG2 cell free culture (AID 720685)
How it was run: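 Compound (23 nL) or DMSO pinned into cell-free MEM with 10% FBS; blue fluorescence read at 405/460 nm excitation/emission, expressed as auto-fluorescence equivalency to triamterene.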

[16] = qHTS assay to test for compound auto fluorescence at 535 nm (green) in HepG2 cell free culture (AID 720686)
[17] = qHTS assay to test for compound auto fluorescence at 460 nm (blue) in HepG2 cells (AID 720687)
How it was run: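 Cells (2,000/well in MEM with 10% FBS) attached overnight at 37 C, then were exposed to compound or DMSO for 1 hr at 37 C, 5% CO2. Fluorescence read at Ex/Em 405/460 nm, expressed as triamterene-equivalent signal.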

[18] = molecular target: Glucocorticoid receptor (Homo sapiens) (UniProt P04150); test: qHTS assay to identify small molecule agonists of the glucocorticoid receptor (GR) signaling pathway (AID 720691; active = well fitted activation curve with a large enough effect in the signal ratio in the repeat runs, not every such curve was filed as active; the % refers to the signal ratio)
How it was run: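 Fluorescence intensity from LiveBLAzer B/G FRET substrate (2 h, room temperature) reports beta-lactamase expression driven by the glucocorticoid response element in GR-bla HeLa cells after 18 h compound exposure at 37 C.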

[19] = molecular target: Glucocorticoid receptor (Homo sapiens) (UniProt P04150); test: qHTS assay to identify small molecule antagonists of the glucocorticoid receptor (GR) signaling pathway (AID 720692; active = well fitted inhibition curve with a large enough effect in the signal ratio in the repeat runs, not every such curve was filed as active; the % refers to the signal ratio)
How it was run: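 HeLa GR-bla cells; cmpd + dex 5 nM final, 18 h 37 C; LiveBLAzer B/G FRET substrate 2 h RT; fluorescence intensity read. Antagonist mode, qHTS.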
% is scaled to controls: 0 for no effect and ±100 for the full control effect.

Sequence of Glucocorticoid receptor (Homo sapiens) (P04150 whole entry, looked up): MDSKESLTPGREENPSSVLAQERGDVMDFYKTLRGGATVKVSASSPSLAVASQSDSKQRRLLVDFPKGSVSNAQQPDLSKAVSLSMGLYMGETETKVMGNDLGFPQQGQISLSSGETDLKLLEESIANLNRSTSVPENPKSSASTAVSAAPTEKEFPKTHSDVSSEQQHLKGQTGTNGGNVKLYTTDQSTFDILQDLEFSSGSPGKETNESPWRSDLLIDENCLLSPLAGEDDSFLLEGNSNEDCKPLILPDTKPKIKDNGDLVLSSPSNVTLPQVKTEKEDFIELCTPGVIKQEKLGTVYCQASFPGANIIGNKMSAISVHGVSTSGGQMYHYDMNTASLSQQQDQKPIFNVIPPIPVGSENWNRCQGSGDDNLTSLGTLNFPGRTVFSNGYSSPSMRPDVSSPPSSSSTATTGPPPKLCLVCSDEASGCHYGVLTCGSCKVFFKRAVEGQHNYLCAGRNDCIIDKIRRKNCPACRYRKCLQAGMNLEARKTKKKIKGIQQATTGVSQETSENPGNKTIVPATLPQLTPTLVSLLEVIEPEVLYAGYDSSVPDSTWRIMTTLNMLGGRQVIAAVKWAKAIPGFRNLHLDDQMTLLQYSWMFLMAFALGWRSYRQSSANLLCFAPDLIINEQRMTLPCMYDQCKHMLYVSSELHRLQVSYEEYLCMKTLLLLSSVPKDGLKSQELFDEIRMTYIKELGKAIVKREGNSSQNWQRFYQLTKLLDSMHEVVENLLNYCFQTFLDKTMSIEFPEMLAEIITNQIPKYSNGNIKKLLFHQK

C=CCOc1c(Br)cc(C(C)(C)c2cc(Br)c(OCC=C)c(Br)c2)cc1Br
inactive: outcome [1] | outcome [2] | Potency [3] | outcome [4] | Potency [5] | outcome [6] | outcome [7] | outcome [8] | outcome [9] | outcome [10] | outcome [11] | outcome [12] | outcome [13] | outcome [14] | outcome [15] | outcome [16] | outcome [17] | Potency [18]

COc1ccc(/C=N/NC(=O)c2ccncc2)cc1OC
inactive: outcome [1] | outcome [2] | Potency [3] | outcome [4] | Potency [5] | outcome [6] | outcome [7] | outcome [8] | outcome [9] | outcome [10] | outcome [11] | outcome [12] | outcome [13] | outcome [14] | outcome [15] | outcome [16] | outcome [17] | Potency [18] | outcome [19]

O=c1[nH]c(=O)c2[nH]c(=O)[nH]c2[nH]1
inactive: outcome [1] | outcome [2] | Potency [3] | outcome [4] | Potency [5] | outcome [6] | outcome [7] | outcome [8] | outcome [9] | outcome [10] | outcome [11] | outcome [12] | outcome [13] | outcome [14] | outcome [15] | outcome [16] | outcome [17] | outcome [19]

C[Si]1(C)N[Si](C)(C)N[Si](C)(C)N1
active: Potency [5] 27.3 µM
inactive: outcome [1] | outcome [2] | Potency [3] | outcome [4] | outcome [6] | outcome [7] | outcome [8] | outcome [9] | outcome [10] | outcome [11] | outcome [12] | outcome [13] | outcome [14] | outcome [15] | outcome [16] | outcome [17]

CC(=O)N(CC(O)CO)c1c(I)c(C(=O)NCC(O)CO)c(I)c(C(=O)NCC(O)CO)c1I (stereo not drawn)
inactive: outcome [1] | outcome [2] | Potency [3] | outcome [4] | outcome [6] | outcome [7] | outcome [8] | outcome [9] | outcome [10] | outcome [11] | outcome [12] | outcome [13] | outcome [14] | outcome [15] | outcome [16] | outcome [17]

COC(/C=C(\C)CCC=C(C)C)OC
inactive: outcome [1] | outcome [2] | Potency [3] | outcome [4] | Potency [5] | outcome [6] | outcome [7] | outcome [8] | outcome [9] | outcome [10] | outcome [11] | outcome [12] | outcome [13] | outcome [14] | outcome [15] | outcome [16] | outcome [17] | Potency [18] | outcome [19]

O=C(/C=C/c1ccccc1)NCCO
inactive: outcome [1] | outcome [2] | Potency [3] | outcome [4] | Potency [5] | outcome [6] | outcome [7] | outcome [8] | outcome [9] | outcome [10] | outcome [11] | outcome [12] | outcome [13] | outcome [14] | outcome [15] | outcome [16] | outcome [17] | Potency [18]

O=C(O)C(=O)Nc1cccc(-c2nn[nH]n2)c1
inactive: outcome [1] | outcome [2] | Potency [3] | outcome [4] | Potency [5] | outcome [6] | outcome [7] | outcome [8] | outcome [9] | outcome [10] | outcome [11] | outcome [12] | outcome [13] | outcome [14] | outcome [15] | outcome [16] | outcome [17] | Potency [18] | outcome [19]

NCCc1ccn[nH]1
inactive: outcome [1] | outcome [2] | Potency [3] | outcome [4] | Potency [5] | fluorescence, relative to Rose Bengal [6] 0.0089% [at 18.6 µM] | fluorescence, % of fluorescein control [7] 0.0074% [at 18.6 µM] | fluorescence, % of triamterene [8] -0.006% [at 18.6 µM] | fluorescence, % of fluorescent control [9] 0.131% [at 18.6 µM] | fluorescence, % of fluorescein [10] -0.0168% [at 18.6 µM] | fluorescence, % of fluorescent control [11] -0.0158% [at 18.6 µM] | activity change [12] 0.0838% [at 18.6 µM] | fluorescence, % of fluorescent control [13] -0.0073% [at 18.6 µM] | fluorescence, % of Rose Bengal [14] 0.001% [at 18.6 µM] | fluorescence, % of fluorescent control [15] -0.0614% [at 18.6 µM] | fluorescence, % of fluorescein control [16] -0.0021% [at 18.6 µM] | fluorescence, % of fluorescent control [17] -0.0013% [at 18.6 µM] | outcome [19]

O=C(Nc1cccc(C2=NCCN2)c1)Nc1cccc(C2=NCCN2)c1
inactive: outcome [1] | outcome [2] | Potency [3] | outcome [4] | Potency [5] | outcome [6] | outcome [7] | outcome [8] | outcome [9] | outcome [10] | outcome [11] | outcome [12] | outcome [13] | outcome [14] | outcome [15] | outcome [16] | outcome [17]

O=C(c1ccc2c(c1)C(=O)OC2=O)c1ccc2c(c1)C(=O)OC2=O
inactive: outcome [1] | outcome [2] | Potency [3] | outcome [4] | Potency [5] | outcome [6] | outcome [7] | outcome [8] | outcome [9] | outcome [10] | outcome [11] | outcome [12] | outcome [13] | outcome [14] | outcome [15] | outcome [16] | outcome [17] | Potency [18] | outcome [19]
